Where “and” joins values, the source holds several entries; their conditions need not be identical. Equal entries are not always repeated. Compounds without any hit were thinned out: in the full panel of roughly 79,000, 15% have a hit. Values without a mark were called inactive. Calls of active or inactive are those of the source. No stated cut-off is given here; in the data, active means growth inhibition above about 70%; inactive means the rest.

Experiment [1] can be described thus: NCI Yeast Anticancer Drug Screen. Data for the rad50 strain (AID 155).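 Further: 0% = growth of vehicle-only cultures of the same strain.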 To be noted: S. cerevisiae rad50 strain growth inhibition, hits give high values; at 50.0 µM unless noted. The essentials:
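Genetically altered yeast (DNA repair pathway); compound treatment; growth inhibition vs vehicle ctrl.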

The nature of experiment [2]: NCI Yeast Anticancer Drug Screen. Data for the mec2-1 strain (AID 157). To be noted: S. cerevisiae mec2-1 strain, hits give high values; at 50.0 µM unless noted. An outline of the steps:
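Cells of the genetically defined mec2-1 yeast strain are incubated with test compound. Inhibition of growth is calculated against vehicle-treated controls.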

Experiment [3] is described as follows: NCI Yeast Anticancer Drug Screen. Data for the sgs1 mgt1 strain (AID 161).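 Further: 0% = growth of cultures given vehicle only.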 To be noted: S. cerevisiae sgs1 mgt1 strain, hits give high values; at 50.0 µM unless noted. An outline of the steps: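 Read-out: growth inhibition vs vehicle controls. Cells: mutant yeast strain deficient in DNA damage repair.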
Experiment [4] is described as follows: NCI Yeast Anticancer Drug Screen. Data for the cln2 rad14 strain (AID 165).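 Further: 0% = growth equal to vehicle treated cultures.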 To be noted: S. cerevisiae cln2 rad14 strain, hits give high values; at 50.0 µM unless noted. An outline of the steps: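 The screen exposed genetically defined yeast (cln2 rad14) to test compounds and scored growth inhibition relative to vehicle-treated controls.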
Experiment [5] is described as follows: NCI Yeast Anticancer Drug Screen. Data for the bub3 strain (AID 167). To be noted: S. cerevisiae bub3 mutant strain, hits give high values; at 50.0 µM unless noted. An outline of the steps: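 Yeast carrying a defined mutation is treated with each compound, and growth is compared with that of vehicle-exposed cells to give inhibition.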
Experiment [6] is described as follows: NCI Yeast Anticancer Drug Screen. Data for the mlh1 rad18 strain (AID 175). To be noted: S. cerevisiae mlh1 rad18 strain growth inhibition, hits give high values; at 50.0 µM unless noted. An outline of the steps: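 Compound-treated yeast growth, normalised to vehicle controls. Strain bears defined DNA repair mutations.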

Regarding `C(CCCC1CO1)CCC1CO1` (stereo not given), the growth inhibition in experiment [1] is 24.5%; in experiment [2], 18.3%; in experiment [3], 17.7%; in experiment [4], -36.5%; in experiment [5], 11.1%; in experiment [6], 7.65%.
As for `OC/C(Br)=C(\Br)CO`, the growth inhibition is -34.3% in experiment [1]; -54.4% in experiment [2]; -39.6% in experiment [3]; -9.25% in experiment [4]; -28.6% in experiment [5]; -35.5% in experiment [6].
As to `N=c1ccccn1CC(O)COc1ccc(Cl)cc1` (stereo not given), the growth inhibition is 11.8% in experiment [1]; -10.1% in experiment [2]; -8.85% in experiment [3]; -17.9% in experiment [4]; -2.5% in experiment [5]; -16.6% in experiment [6].
With `CC(C)(Nc1ccccc1)C(=O)OC(C)(C)C(=O)Nc1ccccc1`, the growth inhibition in experiment [1] is -7%; in experiment [2], -25.5%; in experiment [3], -12.4%; in experiment [4], 2.05%; in experiment [5], -6.45%; in experiment [6] it was -7.4%.
On to `Nc1nc(-c2ccc(Cl)cc2)cc(-c2cc(-c3ccc(Cl)cc3)nc(N)n2)n1`, for which the growth inhibition in experiment [1] was 6.7%; in experiment [2] it was -12.9%; in experiment [3], -8.15%; in experiment [4] it was -16%; in experiment [5], -11.2%; in experiment [6] it was 25.4%.
Take `CCN(CC)CCOc1cccc(NC(=O)CN(CC)CC)c1`: the growth inhibition in experiment [1] is -8.2%; in experiment [2], -25.8%; in experiment [3], 15.3%; in experiment [4] it was 1.4%; in experiment [5], 17%; in experiment [6], 1.65%.
`CC1=CCC2C(C)(C)CCCC2(C)C1COC1OC(OCC2C(C)=CCC3C(C)(C)CCCC23C)C2C1=CCC1C(C)(C)CCCC21C` (stereo not given): the growth inhibition in experiment [1] is 90% (active); in experiment [2], 89.2% (active); in experiment [3], 84.1% (active); in experiment [4], 89.6% (active); in experiment [5], 89.2% (active); in experiment [6] it was 88% (active).
On to `COC1=NS(=O)(=O)C2CCCCCCC2O1` (stereo not given), for which the growth inhibition was 11.1% in experiment [1]; -2.85% in experiment [2]; 1.15% in experiment [3]; -74.2% in experiment [4]; 10.6% in experiment [5]; -7.4% in experiment [6].
Consider `OC[C@H]1N[C@H](CO)[C@@H](O)[C@H]1O`, for which the growth inhibition in experiment [1] was 1.7%; in experiment [2] it was -10.2%; in experiment [3], 4.35%; in experiment [4], 16.8%; in experiment [5], -15.6%; in experiment [6], 10.2%.
`O=S(=O)(O)c1cc(O)c(S(=O)(=O)O)cc1O`: the growth inhibition is -12.2% in experiment [1]; 13.9% in experiment [2]; 1.7% in experiment [3]; -3.6% in experiment [4]; 1.4% in experiment [5]; -8.6% in experiment [6].
As to `Cc1ccc(-c2ccc(C)cc2C(=O)O)c(C(=O)O)c1`, the growth inhibition in experiment [1] is -21.8%; in experiment [2], 1%; in experiment [3] it was 4%; in experiment [4] it was -28.1%; in experiment [5], -2.5%; in experiment [6], -15.3%.
As for `O=C(O)CCCl`, the growth inhibition in experiment [1] was -8.95% and -10.8%; in experiment [2], 7.65% and -16.2%; in experiment [3], 25.1% and -18.3%; in experiment [4], -27.1% and -34.2%; in experiment [5], -6.1% and -0.9%; in experiment [6] it was 29.3%.
As to `COc1cc(OC)c(C2SCC(=O)N2c2nnc(C(F)(F)F)s2)cc1OC` (stereo not given), the growth inhibition is 9.9% in experiment [1]; 13.8% in experiment [2]; 5.15% in experiment [3]; 3.75% in experiment [4]; 25.9% in experiment [5]; 6.8% in experiment [6].
Take `CCCCOC(=O)COCC(=O)OC(C)C(=O)OCCCC` (stereo not given): the growth inhibition in experiment [1] was -20.9%; in experiment [2] it was 13.1%; in experiment [3], 6.55%; in experiment [4] it was -22.1%; in experiment [5] it was 20%; in experiment [6], 4.1%.
`OCCCCC1CCCc2ccccc21` (stereo not given): the growth inhibition in experiment [1] is 17.3%; in experiment [2] it was 16.1%; in experiment [3], 3.15%; in experiment [4], -4.55%; in experiment [5] it was -1.85%; in experiment [6], -3.45%.
In the case of `O=[N+]([O-])c1cccc(S/N=C/c2ccccc2O)c1`, the growth inhibition was 98.8% (active) in experiment [1]; 99.5% (active) in experiment [2]; 99.2% (active) in experiment [3]; 97.5% (active) in experiment [4]; 99.2% (active) in experiment [5]; 99% (active) in experiment [6].
As to `S=c1c2[nH]cnc2ncn1CCSC1=NC=NC2=NC=NC21` (stereo not given), the growth inhibition was 27.8% in experiment [1]; -23.6% in experiment [2]; -26.9% in experiment [3]; -22.8% in experiment [4]; -55% in experiment [5]; -8.6% in experiment [6].
Regarding `CCO/C([O-])=N\[n+]1c(C)nc2cc3c(cc2c1C)OCO3`, the growth inhibition in experiment [1] was 5.75%; in experiment [2] it was 5.65%; in experiment [3] it was 1.2%; in experiment [4], 7.8%; in experiment [5], 9%; in experiment [6], 8.9%.
For `NNC(=O)CCC(=O)O`, the growth inhibition in experiment [1] is 0.75%; in experiment [2], -0.5%; in experiment [3], 1.7%; in experiment [4] it was -3.6%; in experiment [5], 12.7%; in experiment [6], -15.6%.
Take `COc1ccc2c(CSc3ncnc4nc[nH]c34)cc(=O)oc2c1`: the growth inhibition in experiment [1] is 12.4%; in experiment [2], 21.8%; in experiment [3], 13.1%; in experiment [4] it was -14.7%; in experiment [5] it was 25.4%; in experiment [6] it was 34.9%.

The values are drawn from PubChem BioAssay (NCI).
